Where “and” joins values, the source holds several entries; their conditions need not be identical. Identical values can stand only once. This is part of a sample that, as a whole, favours compounds with a hit. Of some 83,000 tested, about 20% had one in any assay.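 Testing used 96-well plates and a 48-hour single-concentration exposure. Example: -40 means 40% of the starting cells died.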 Unmarked numbers belong to inactive results. Calls of active or inactive are those of the source.
Each molecule was assayed on TK-10 renal (assay: NCI-60 one-dose screen, 48 h (100 = growth as untreated, 0 = no growth, -100 = all killed)). Details: 10 µM.
Protocol: Growth inhibition of the TK-10 human tumor cell line is measured as a screen for anti-cancer activity. Cells are grown in 96 well plates and exposed to the test compound for 48 hours. Compounds are tested at a single concentration, which is 10^-5 M for most compounds. The reported endpoint is percent growth (GI% or GIPRCNT), where numbers from 0 - 100% represent growth inhibition, and numbers from -100% - 0 represent cell death. For example, a value of 40 represents 60% growth inhibition. A value of 0 means no net growth occurred over the course of the experiment. A value of -40 indicates 40% of cells at the beginning of the experiment died by the end of the experiment. A value of -100 means all cells are dead at the end of the experiment.
NCI-60 Human Tumor Cell Lines Screen was performed using the standard one-dose NCI protocol, which is described in more detail at https://dtp.cancer.gov/discovery_development/nci-60/default.htm.
Compounds with GIPRCNT values below 10 were considered active. Activity score was based on GIPRCNT using the following formula: […]
Score is 0 for GIPRCNT values of 100 or above, 50 for GIPRCNT values of 0, and 100 for GIPRCNT values of -100.
In the case of `COc1cc2c(c(OC)c1OC)-c1ccc(O)c(=O)cc1[C@@H](NC(C)=O)CC2`, the growth is reported as 64.4%.

Same assay, conditions: 10 µM unless noted
For `Oc1ccccc1-c1ccccc1`, the growth was 97.4% and 105%. `NNc1ccccc1` showed a growth of 42.3%. In the case of `C[C@@H]1C[C@@H]([C@H](O)CC2CC(=O)NC(=O)C2)C(=O)[C@@H](C)C1`, the growth is reported as 8.46% (active). For `O=C(CCl)Nc1ccc(Cl)cc1`, the growth was 66.7%. `COC(=O)C1C(O)C(C)C(O)C(C)/C=C\C=C(C)C(=O)Nc2c(C)c(OC(C)=O)c3c(c2O)C(=O)C(C)=C2OCOC(=C23)C(C)=CC(C)(O)C(O)C(C)C1O` (stereo not given) showed a growth of 107%. `Cc1ccc(C(=O)C2C(c3ccccc3)N2C2CCCCC2)cc1` (stereo not given) was tested, and the growth was 137% and 108%. `O=C1C(=O)c2ccccc2-c2ccccc21` was tested, and the growth was -97.9% (active). For `COC1CC2C=C(C)/C=C/C=C/C(=O)NC(c3ccccc3)C/C=C/CCC(O)CC(=O)C2=C1O` (stereo not given), the growth was -59.9% (active). `[Cl][Hg][c]1ccc2ccccc2c1` was tested, and the growth was -95.3% (active). For `COc1cc(/C=C/[N+](=O)[O-])cc(OC)c1OC`, the growth was -11% (active). `CC(=O)[O][Hg][c]1c(C)c(C)cc(C)c1C` was tested, and the growth was -82.6% (active). With `CC/C(=C/c1ccc(OC)cc1)[N+](=O)[O-]` the growth was -9.47% (active). Molecule `NC(=O)c1cc([N+](=O)[O-])c(Cl)c([N+](=O)[O-])c1` has a growth of 84.1%. Work on `ClCc1ccc2ccccc2n1` yielded a growth of 113%. For `[O-][n+]1ccccc1S`, the growth was 37.2%. Work on `N#CCc1ccccc1` yielded a growth of 108%. For `Cn1c(O)c(N=O)c(=O)n(C)c1=O`, the growth was 102% and 105%. Work on `CC/C(=C/c1ccc(OC)cc1OC)[N+](=O)[O-]` yielded a growth of 11.1%. `COc1ccc2c(ccc3oc([N+](=O)[O-])cc32)c1` was tested, and the growth was -15% (active). For `O=[N+]([O-])/C=C/c1ccc([N+](=O)[O-])cc1`, the growth was 18.8% and 88.6%. With `CC[C@@]1(O)C[C@H](OC2CC(N(C)C)C(O)C(C)O2)c2c(cc3c(c2O)C(=O)c2c(O)ccc(O)c2C3=O)[C@H]1C(=O)OC` (stereo not given in full) the growth was -50.4% (active). In the case of `S=C=NCCc1ccccc1`, the growth is reported as 78.9%. For `COc1ccc(/C=C\[N+](=O)[O-])cc1OC`, the growth was 85.9% and 76.5%. `CC(C)C1(NC(=O)C2CC3c4cccc5[nH]cc(c45)CC3N(C)C2)OC2(O)C3CCCN3C(=O)C(Cc3ccccc3)N2C1=O` (stereo not given) was tested, and the growth was 123%. `O=C(CBr)Nc1ccccc1` showed a growth of 87.4%. In the case of `CC12OOC(c3ccccc31)c1c2ccc2ccccc12` (stereo not given), the growth is reported as -42.6% (active). `CN(C)CC1(N)C(=O)NC(=O)NC1=O` was tested, and the growth was 97.9%. With `CCOP(=O)(OCC)/C(C#N)=C/c1ccc(Br)cc1` the growth was 104%. `C/C1=C\[C@H](C)C[C@H](C)OC(=O)C[C@H](c2ccc(O)cc2)NC(=O)[C@@H](Cc2c(Br)[nH]c3ccccc23)N(C)C(=O)[C@H](C)NC(=O)[C@@H](C)C1` was tested, and the growth was -81.7% (active). `O=C(CBr)Nc1ccc(Cl)cc1` was tested, and the growth was 111%. `O=C1C=Cc2ccccc2C1=O` showed a growth of 87.9%. `O=S(=O)(F)c1ccc(Cl)cc1` gave a growth of 107%. For `CN(CCCl)c1ccc(/C=C/C2=[N+](C)c3ccccc3C2(C)C)cc1`, the growth was 54.7%. `O=[N+]([O-])/C=C\c1ccc2c(c1)OCO2` was tested, and the growth was 87.1%. `CC(C)(C)OOC(=O)/C=C\C(=O)OOC(C)(C)C` gave a growth of 101%. For `Cc1ccc(NC(=O)CBr)cc1`, the growth was 110%. With `CCCCCCCC[N+]12CN3CN(CN(C3)C1)C2` the growth was 99.8%. Work on `COS(=O)(=O)c1ccccc1` yielded a growth of 104%.

Same assay, conditions: 100 µM
Work on `COc1cc2c(c(OC)c1OC)-c1ccc(O)c(=O)cc1[C@@H](NC(C)=O)CC2` yielded a growth of 12.6%.

From PubChem BioAssay (NCI)
